Source: PubChem
Sfp PPTase inh – blocks B. subtilis Sfp PPTase activity; Q9F4F7; 310,000 tested, 3.5% active; Biochemical Sfp PPTase activity, qHTS; AID 1490; Potency, µM, without a hit: largest response in the series, negative = inhibition, actives largely listed as inhibitors;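 note: the enzyme is Sfp with the accession as filed and its product quenches rhodamine fluorescence; potency is the fitted concentration of half-maximal effect; 0% = enzyme reaction without inhibitor and -100% = no enzyme wells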
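Sfp 15 nM + cpd, 15 min RT; start w/ rhodamine-CoA 5 uM, BHQ-2-YbbR 12.5 uM (final); 50 mM Hepes pH 7.6, 10 mM MgCl2, 0.01% NP-40, 0.01% BSA; read 525/598 nm at 0 and 30 min.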
uPA generation – inhibitors of cell surface uPA generation | cell surface uPA generation assay, qHTS | Potency, µM (doses to about 38.3 µM), inactives show top-dose activity change, negative = inhibition, actives largely listed as inhibitors | 330,000 tested, 0.31% active; active = well fitted inhibition curve with a large enough effect; inconclusive = small, poorly fitted or top-dose-only effect; inactive = no such curve, though single readings can be large or run the other way; tested in mouse RAW 264.7 cells; note: potency is the fitted concentration of half-maximal effect; % is set by controls: 0 for no effect and ±100 for the full control effect; nearly all actives have a fitted effect of over 55% in size
TCR act – activates T cell receptor signaling | Potency, µM (highest dose often 9.22 µM), inactives show top-dose activation of IL-2 secretion, most hits filed as activators | 330,000 tested, under 10 active | primary human leukocytes, anti-CD3, IL-2 HTRF, 48 h | AID 504894; note: % of control where 0% means no effect
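IL-2 release read by HTRF sandwich (Eu cryptate donor, d2 acceptor, 665 nm emission) after 48 hr exposure of primary human leukocytes to compound together with anti-CD3 beads in the absence of co-stimulatory signals.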
ClpP mod – qHTS Assay for Activators of ClpP; ATP-dependent Clp protease proteolytic subunit (Bacillus subtilis (strain 168)), P80244; purified B. subtilis ClpP, FRET peptide cleavage, 20 min; Potency, µM (top dose mostly 57.5 µM), for inactives: at the highest dose activity change, negative = active; 340,000 tested, 1.9% active; AID 651965, 2013; active = well fitted falling curve with a large enough effect; inconclusive = small, poorly fitted or top-dose-only effect; inactive = no such curve, though single readings can be large or run the other way; note: potency is the fitted concentration of half-maximal effect; the source files actives as falling curves though it sought activators and does not explain the sign; nearly all actives have a fitted effect of over 65% in size
Target sequence (P80244 whole entry, looked up): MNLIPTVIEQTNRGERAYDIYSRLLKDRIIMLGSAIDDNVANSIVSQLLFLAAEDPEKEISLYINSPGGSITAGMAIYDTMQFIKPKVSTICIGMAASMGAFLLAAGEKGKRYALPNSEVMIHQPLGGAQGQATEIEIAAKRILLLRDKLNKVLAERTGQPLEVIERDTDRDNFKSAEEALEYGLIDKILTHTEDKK
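FRET quenching reversal measured ClpP activation: 10 microg/mL B. subtilis ClpP at pH 8 with the FRET-FV decapeptide, read at 430 nm after 320 nm excitation. The 20-min minus 0-min signal was scaled between DMSO/no-enzyme wells and ADEP (5.8 microM final).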
The depositor's hits bear a star; ? = inconclusive; / = not tested or not shown; [ ] = remark or other dose. Sampled rows, rich in hits. Any-hit rate of the full collection: about 4.2%. Unless noted, calls come from the whole dose curve; as a rule, active = well fitted curve in the direction sought with a large enough effect; inconclusive = small, poorly fitted or top-dose-only effect, or another doubt; inactive = no such curve, though single readings can be large; an effect the other way counts as inactive or inconclusive.

SMILES | Sfp PPTase inh | uPA generation | TCR act | ClpP mod
COc1cccc(NC(=O)Cn2c(=O)n(Cc3ccco3)c(=O)c3cc(OC)c(OC)cc32)c1 | / | / | / | 28.2µM*
CN1CCN(c2nc3c(c(=O)[nH]c(=O)n3C)n2Cc2ccccc2)CC1 | 12.3% | -1.9% | 3.1% | 0.6%
CCOc1ccc(C2C(C#N)=C(N)SC(N)=C2C#N)cc1OCC | ? | -2.3% | / | -0.8%
CC(O)CSc1nc2c(c(=O)[nH]c(=O)n2C)n1Cc1ccccc1 (centres undefined) | 15.9% | -2.4% | -1.3% | -0.4%
CCOc1cc(Br)cc(/C=N/NC(=O)c2cccnc2)c1O | 25.9% | -6.2% | 5.3% | /
O=C1C(Nc2cccc(O)c2)=C(N2CCCCC2)C(=O)c2ccccc21 | 31.6µM* | 12.1% | -7.5% | 3.6%
CCOC(=O)C1CCN(c2ncnc3c2oc2ccccc23)CC1 | -5.1% | -10.5% | 2.2% | -1.8%
O=c1[nH]cnc2c1sc(=S)n2-c1ccccc1 | 17.8µM* | 0.7% | -5.6% | -2.8%
c1ccc(-c2nc(-c3cccc4ccccc34)c(NC3CCCCC3)o2)cc1 | -20.2% | / | / | /
CC(C)C(CC(=O)NCc1ccco1)c1ccco1 (centres undefined) | 28.2µM* | 2.0% | / | -1.6%
O=[N+]([O-])c1ccc(C(=S)N2CCCC2)cc1 | 50.1µM* | -5.9% | -6.5% | /
Cc1c(C)n(Cc2ccccc2)c2ncnc(NN)c12 | 56.2µM* | -16.4% | 1.2% | -13.2%
COc1ccc2[nH]cc(CCNC(=O)Nc3cc(C)cc(C)c3)c2c1 | / | / | / | -4.5%
C=C[C@@]1(C)C[C@H](OC(=O)CSC(C)(C)CNC(=O)[C@@H](N)C(C)C)[C@@]2(C)C(C)CC[C@@]3(CCC(=O)[C@@H]32)[C@H](C)[C@H]1O (some centres undefined) | -9.5% | / | / | -20.3%
NS(=O)(=O)c1ccc(CCNC(=O)C2CCCN2C(=O)OCc2ccccc2)cc1 (centres undefined) | 18.0% | -8.7% | 5.6% | 31.6µM*
COCC(=O)N1C[C@H](C)[C@H](OC)CN(C)C(=O)c2cc(NC(=O)Nc3cccc(F)c3)ccc2OC[C@@H]1C | / | / | / | 0.6%
O=C(NNc1nc2cc3c(cc2s1)OCCO3)c1ccc(F)cc1 | 56.2µM* | 5.0% | 5.5% | 0.3%
COc1ccc(/C=C/c2cc(OC)cc(=O)o2)cc1 | 21.0% | / | / | /
Cc1ccc2c(c1)[nH]c1c(=O)n(CCN3CCCCC3)cnc12 | 7.8% | -0.2% | 3.4% | ?
O=C(N/N=C/c1ccc([N+](=O)[O-])o1)c1ccc2c(c1)OCO2 | 14.4% | 4.47µM* | -3.6% | 0.3%
C[C@@](N)(C(=O)O)[C@@H]1C[C@@H]1C(=O)O | -19.5% | / | / | /
O=S(=O)(c1ccc2c(c1)C(=NO)c1cc(S(=O)(=O)N3CCCCC3)ccc1-2)N1CCCCC1 | -14.3% | -17.5% | 5.9% | 28.2µM*
CCN(CC)C(=O)Cn1c(=O)n(CCCCCC(=O)NCc2ccc3c(c2)OCO3)c(=O)c2sccc21 | / | / | / | -2.9%
Cc1ccc(-c2c3c([nH]c(=S)c2C#N)CCCC3)o1 | 8.91µM* | 7.1% | -1.8% | -1.0%
O=c1nc(-c2ccccc2)cc(-c2ccccc2)[nH]1 | 16.7% | -4.2% | 0.8% | 28.2µM*
SMILES | Sfp PPTase inh | uPA generation | TCR act | ClpP mod
CCCCCCCCCCCCCCCCOCCOCCOCCOCCOCCOCCOCCOCCOCCOCCOCCOCCOCCOCCOCCOCCOCCOCCOCCOCCO | 50.1µM* | / | / | /
CCc1cccc(CC)c1NC(=O)C(CC)n1nc(C)n2c(cc3cc(C)ccc32)c1=O (centres undefined) | / | / | / | -5.6%
CCCCNC(=S)Nc1cccc2cnccc12 | -17.3% | -0.8% | -5.4%[46.1 µM] | -1.1%
Cc1ccccc1NC(=O)c1ccc2c(c1)c(C)c(C)n2Cc1ccccc1 | / | / | / | -10.6%
Cc1ccc(C(=O)C2=C(O)C(=O)N(Cc3ccco3)C2c2cccc(Br)c2)o1 (centres undefined) | 56.2µM* | -1.1% | / | -1.4%
COC(=O)/C=C/C(=O)N1CCN(c2ccccc2C)CC1 | 3.8% | 11.2µM* | 7.7%[46.1 µM] | -2.0%
Cc1ccc2nc(COc3ccccc3NC(=O)COc3ccccc3Cl)cc(=O)n2c1 | / | / | / | -7.7%
CCCc1cc2c(c(NC(C)=O)n1)c(=O)oc1ccccc12 | 3.4% | -1.4% | -3.2%[46.1 µM] | 31.6µM*
COc1cc(/C=C/[N+](=O)[O-])ccc1OC(=O)c1cc2ccccc2oc1=O | 3.55µM* | -9.8% | -0.1% | /
COCc1cc(C)nc(SCC(=O)c2ccc(O)c(O)c2)c1C#N | 56.2µM* | / | 1.4% | 2.3%
OCC1(CCc2ccccc2)CCN(Cc2cnc(N3CCCC3)s2)CC1 | 50.1µM* | 2.6% | -1.1% | -0.9%
CCOC(=O)Cc1nn[nH]n1 | ? | 8.2% | -4.5% | /
O=C(CNC(=O)c1ccccc1F)OCC(=O)N1CCCCC1 | 11.5% | 2.3% | 3.3%[46.1 µM] | 25.1µM*
CN1C(=O)/C(=C/c2ccc(-c3ccccc3[N+](=O)[O-])o2)SC1=Nc1ccc(Cl)c(C(=O)O)c1 | 14.1µM* | 0.9% | 1.4%[46.1 µM] | 1.5%
COc1ccc(C2=Nn3c(nnc3-c3ccc(OC)cc3OC)SC2)cc1 | -16.1% | / | / | /
O=C(O)c1cc(-c2ccc(/C=C3/SC(=S)N(Cc4ccccc4)C3=O)o2)ccc1Cl | 50.1µM* | -1.3% | 1.9% | /
COc1ccc(CCNC(=O)CN(c2ccccc2)S(=O)(=O)N(C)C)cc1OC | / | / | / | -1.9%
O=C(/C=C/c1ccco1)N(Cc1ccccc1)C1CCS(=O)(=O)C1 (centres undefined) | 25.1µM* | 0.3% | -5.6% | /
COC(=O)c1sc2ncccc2c1OCc1c(Cl)cccc1Cl | 2.9% | -1.5% | -6.6% | -22.6%
O=C(O)COc1ccc(/C=N/NC(=O)c2ccc(-c3csc(Nc4ccc(Cl)cc4)n3)cc2)cc1 | 44.7µM* | 1.9% | 3.8% | /
N/C(=N\OC(=O)/C=C/c1ccccc1Cl)c1ccccn1 | -13.5% | 3.55µM* | -37.7% | -1.0%
O=C(CSc1oc(-c2ccco2)nc1S(=O)(=O)c1ccc(Cl)cc1)Nc1ccc(F)cc1 | / | / | / | 3.4%
